Screen size: about 320,000 compounds; about 22,000 (6.9%) were called active. Another 27% or so got no clear call; they are omitted. Calls follow the shape of the dose curve; as a rule, active = well fitted inhibition curve with a large enough effect; inconclusive = small, poorly fitted or top-dose-only effect, or another doubt; inactive = no such curve, though single readings can be large or run the other way. This excerpt belongs to a sample that is enriched for actives. Where a SMILES comes first, the peptide text is derived from it. [ ]: non-standard residue; d: D form. The star is where a group is joined. PhAc = O=C(Cc1ccccc1)*
assay: Primary qHTS for delayed death inhibitors of the malarial parasite plastid, 96 hour incubation; conditions: P. falciparum luciferase reporter growth; series mostly up to 28.7 µM; activity change, negative = inhibition: at the top concentration
Summary of the method: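 Plates of compound plus infected erythrocytes (2% hematocrit, 0.05% parasitemia final) incubate 96 hours, 37 C, 5% CO2. Detection reagent added; reduced luminescence from the parasites' luciferase reporter flags inhibition.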
% is scaled to controls: 0 for no effect and ±100 for the full control effect; potency is read from the fitted curve at half-maximal effect.

Row | SMILES | activity change, negative = inhibition | Potency
1 | CN1CCN(NC(=O)c2ccc(S(=O)(=O)N3CCCCCC3)cc2)CC1 | -6.85% (inactive) | 
2 | CCCn1c(=O)c(C(=O)Nc2cc(C)ccn2)c(O)c2ccccc21 | -14.4% (inactive) | 
3 | O=c1ccc2cc(S(=O)(=O)Nc3ccccc3F)ccc2o1 | -5.54% (inactive) | 
4 | CC(C)C[C@@H](NC(=O)[C@H]1CCCN1C(=O)Cc1ccccc1)C(N)=O (PhAc-[dP]-[dL]-NH2) | 6.07% (inactive) | 
5 | CCCCC(=O)Nc1nc(C)c(-c2csc(Nc3ccc(Cl)cc3)n2)s1 |  | 3.29 µM (active)
6 | O=C(CCc1nc(-c2ccccc2)no1)Nc1cccc(C(=O)NC2CC2)c1 | -21.5% (inactive) | 
7 | O=S(=O)(c1ccc(Br)cc1)N1CCC(c2nc3ccccc3[nH]2)CC1 | 36.7% (inactive) | 
8 | O=C(CN(C(=O)CNC(=O)c1cccs1)c1cccc(F)c1)NC1CCCCC1 | 8.81% (inactive) | 
9 | CCN1CCN(CCNC(=O)c2ccc3c(c2)NC(=O)/C(=C\c2ccc(OC)c(OC)c2)S3)CC1 | -26.6% (inactive) | 
10 | O=S(=O)(Nc1ccccc1Br)c1cccs1 | 9.4% (inactive) | 
11 | COc1cccc(NC(=O)CN(C)C(=O)c2cc(C3CC3)nn2-c2ccccc2)c1 | -26.3% (inactive) | 
12 | Cc1snc(SCc2c(F)cccc2Cl)c1C#N | 7.68% (inactive) | 
13 | COc1ccc(NC(=O)C2=CC(c3ccc(OC)c(OC)c3)=NS(=O)(=O)N2C)cc1 | 4.29% (inactive) | 
14 | COc1ccc(C2/C=C\CN(CC(C)C)CC(=O)N2Cc2ccc(F)cc2)cc1 (stereo unspecified) | -63.8% (inactive) | 
15 | O=C(CN1C(=O)NC2(CCCCC2)C1=O)N1CCN(C(=O)c2cccs2)CC1 | -11% (inactive) | 
16 | CC(C)OCC(O)CN1CCN(C(c2ccccc2)c2ccccc2)CC1 (stereo unspecified) | -7.62% (inactive) | 
17 | CCN(CC(=O)Nc1ccc(S(=O)(=O)N2CCCC2)cc1)CC(=O)Nc1cccc(OC)c1 | -17% (inactive) | 
18 | CCOC(=O)CSc1ncc(-c2cccc(Cl)c2)cn1 | 51.5% (inactive) | 
19 | O=C(NCCCN1CCN(Cc2ccccc2)CC1)C1CCN(S(=O)(=O)N2CCCC2)CC1 | -16% (inactive) | 
20 | COC(=O)c1cnc(Nc2cc(C)ccc2OC)c2ccccc12 | -10.3% (inactive) | 
21 | NS(=O)(=O)c1ccc(NC(=S)NC(=O)c2cccc(Br)c2)cc1 |  | 13.1 µM (active)
22 | CC(C)OC(=O)c1sc2nc3c(cc2c1N)C(=O)CCC3 |  | 5.22 µM (active)
23 | O=C(Cc1cccs1)N/N=C/c1ccc(OCc2ccccc2)cc1 |  | 11.7 µM (active)
24 | COc1ccc(S(=O)(=O)N2CCCC(C(=O)Nc3ccc(NC(=O)c4ccccn4)cc3)C2)cc1 (stereo unspecified) | 17% (inactive) | 

Row | SMILES | activity change, negative = inhibition | Potency
25 | O=C(C1=C[C@H](c2coc3ccccc3c2=O)C[C@H](OCc2ccc(CO)cc2)O1)N1CCN(Cc2ccccc2)CC1 |  | 5.86 µM (active)
26 | COC(=O)c1sc(NC(=O)COC(=O)C2CCC2)c(C(=O)OC)c1C | -1.55% (inactive) | 
27 | Cc1ccc(C2=NN(C(=O)CSc3nc(N)cc(N)n3)C(c3ccco3)C2)cc1 (stereo unspecified) | -26.7% (inactive) | 
28 | CCOC(=O)[C@H]1[C@H]2COc3cc(OC)ccc3[C@@H]2N2C(=O)N(c3ccc(Br)cc3)C(=O)[C@@]12C |  | 11.7 µM (active)
29 | Cc1cccc(NC(=O)c2nnn(-c3cccc(C(F)(F)F)c3)c2N)c1 |  | 5.86 µM (active)
30 | CCCn1c(C(O)c2ccc(OCC)cc2)nc2ccccc21 (stereo unspecified) | 69.5% (inactive) | 
31 | NC(=O)CC(NC(=O)Cc1ccc(Br)cc1)c1ccc(NC2CC3CCC2C3)c([N+](=O)[O-])c1 (stereo unspecified) |  | 11.7 µM (active)
32 | COc1ccccc1C(=O)NNC(=O)c1ccc(NC(=O)c2ccccc2)cc1 | 19.4% (inactive) | 
33 | CCc1ccccc1NC(=O)CCOc1ccccc1 | -7.11% (inactive) | 
34 | CC(Oc1ccccc1[N+](=O)[O-])C(=O)N/N=C/c1ccoc1 (stereo unspecified) | 39.7% (inactive) | 
35 | Cc1nn(C)c(C)c1NS(=O)(=O)c1ccc(OC(F)(F)F)cc1 | 3.16% (inactive) | 
36 | CC(=O)Oc1ccccc1C1=NN(C(C)=O)C(c2ccccc2)C1 (stereo unspecified) | -5% (inactive) | 
37 | COc1ccc(Nc2ncnc3sc(C)cc23)cc1 | 34.4% (inactive) | 
38 | CC1CC(=O)N(CC(=O)Nc2cccc(Cl)c2)c2ccccc2S1(=O)=O (stereo unspecified) | -29.7% (inactive) | 
39 | Cc1coc2c1c(C)cc1oc(=O)c(CC(=O)NCC(=O)N[C@H](C(=O)O)C(C)C)c(C)c12 | -0.522% (inactive) | 
40 | COc1ccc(/C=C(\C#N)C(=O)OCC(=O)N(C)C2CCS(=O)(=O)C2)cc1 (stereo unspecified) | 11.7% (inactive) | 
41 | O=C(Nc1cccc(NC(=O)c2cccc(F)c2)c1)c1ccccc1 | 37.7% (inactive) | 
42 | COc1ccc(CCNC(=O)CCCCn2c(=O)[nH]c3ccccc3c2=O)cc1OC | 81.9% (inactive) | 
43 | Cc1c(Cl)c([N+](=O)[O-])nn1Cc1ccc(C(=O)N/N=C\c2cc(Cl)ccc2O)o1 |  | 3.7 µM (active)
44 | COc1cc(NC(=O)CCNC(=O)Cn2ccc3ccccc3c2=O)cc(OC)c1OC | -20.8% (inactive) | 
45 | FC(F)(F)c1cccc(-c2nc(COc3ccc(Cl)cc3Cl)no2)c1 | -2.32% (inactive) | 
46 | CCn1c(=N)c(C(=O)NCCCOC)cc2c(=O)n3cccc(C)c3nc21 | 0% (inactive) | 
47 | CN(C)[C@@H]1C(=O)C(C(N)=O)=C(O)[C@@]2(O)C(=O)C3=C(O)c4c(O)ccc(Cl)c4[C@@H](O)[C@H]3C[C@@H]12 |  | 0.37 µM (active)
48 | O=C(Nc1ccccc1C(=O)N1CCOCC1)c1ccc(CSc2ccccc2)cc1 | -3.39% (inactive) | 

Row | SMILES | activity change, negative = inhibition | Potency
49 | Cc1cc(C(=O)OCC(=O)N2c3ccccc3NC(=O)C2(C)C)c(C)n1-c1ccccc1 | 0% (inactive) | 
50 | COc1ccc(C(=O)O)cc1S(=O)(=O)NCc1cccnc1 | -0.745% (inactive) | 
51 | CN(C(=O)COC(=O)c1ccc(Br)o1)c1c(N)n(Cc2ccccc2)c(=O)[nH]c1=O | 5.36% (inactive) | 
52 | Cc1cccc(C)c1NC(=O)CCCSc1nnc(-c2ccco2)n1-c1ccccc1 | 22.3% (inactive) | 
53 | COc1ccc(NC(=O)CSc2nc(SC)ns2)c(OC)c1 | 4.59% (inactive) | 
54 | COc1cccc(OC)c1C(=O)N1CCN(Cc2cccnc2)CC1 | 0% (inactive) | 
55 | COc1ccc2c(c1)c(C(=O)N/N=C/c1cccs1)c(C)n2C | -10.9% (inactive) | 
56 | Cc1cc(NC(=O)CCC(=O)N(CC(=O)NC2CCCC2)c2ccc(F)cc2)no1 | 40.9% (inactive) | 
57 | CCN(CC)CCCN=Cc1c(O)n(-c2ccc(C)cc2)c(=O)c2ccccc12 | 13.8% (inactive) | 
58 | NS(=O)(=O)c1ccc(CNC(=O)c2cnccn2)cc1 | 3.67% (inactive) | 
59 | CC(C)=CCC/C(C)=C/C(=O)O | 38.9% (inactive) | 
60 | CCCOc1ccc2c3c(c(=O)oc2c1OCCC)CCC3 |  | 6.57 µM (active)
61 | O=C1[C@H]2[C@@H](c3ccc(F)cc3)N3C(=O)N(c4ccc(C(F)(F)F)cc4)C(=O)[C@@]3(Cc3ccccc3)[C@H]2C(=O)N1C1CCCCC1 |  | 5.22 µM (active)
62 | O=C(/C=C(O)/C=C/c1ccc(O)cc1)/C=C/c1ccc(O)cc1 | 34.9% (inactive) | 
63 | Cc1ccc(CNC(=O)c2ccc(CS(=O)Cc3cccc(Cl)c3)o2)cc1 (stereo unspecified) | 1.49% (inactive) | 
64 | CCCCOc1ccc(NC(=O)[C@@H]2CCCN2C(=O)C2CCN(S(=O)(=O)c3ccc(C)cc3)CC2)cc1 |  | 11.7 µM (active)
65 | O=C(CSc1nnc(-c2ccccn2)n1-c1ccccc1)Nc1ccc2c(c1)OCO2 | 11.5% (inactive) | 
66 | CCN1C(=O)[C@@H]2[C@@H](c3ccc(-c4ccc(OC)cc4)c(OC)c3)N3CCC[C@@]3(C(=O)OC)[C@@H]2C1=O |  | 10.4 µM (active)
67 | CCOC(=O)C1=C(O)/C(=C/c2cc(C)n(-c3ccccc3)c2C)N=C1C |  | 0.657 µM (active)
68 | COc1ccc(CNS(=O)(=O)c2ccc(NC(=O)N3CCCCC3)cc2)cc1 | -9.06% (inactive) | 
69 | NC(=O)Cc1ccc2c(c1)[nH]c1ccccc12 | -7.47% (inactive) | 
70 | COc1cccc(C2CC(c3ccccc3)=NN2S(=O)(=O)c2ccccc2)c1OC (stereo unspecified) | -2.15% (inactive) | 
71 | COc1cc(C(=O)NC(=S)NCc2ccco2)cc(OC)c1OC | 0% (inactive) | 
72 | CC12C(=O)N(c3ccccc3)C(=O)C1C(c1ccccc1)N1CCCN12 (stereo unspecified) | 20.4% (inactive) | 

Row | SMILES | activity change, negative = inhibition | Potency
73 | O=C1[C@@H]2C(Cc3ccc(O)cc3)NC3(C(=O)Nc4ccc(F)cc43)[C@@H]2C(=O)N1c1ccc(F)cc1 (stereo partly specified) | -3.79% [at 5.75 µM] (inactive) | 
74 | C/C(=N\NC(=O)c1cccnc1)c1ccc(-c2ccccc2)cc1 | 35.5% (inactive) | 
75 | COC(=O)CN1C(=O)[C@H]2[C@@H](C3CC3)N3C(=O)CN(Cc4ccc(-c5ccccc5)cc4)C(=O)[C@@]3(Cc3ccccc3)[C@H]2C1=O | 40.9% (inactive) | 
76 | CCOc1cc(/C=C(/C#N)c2ccc(Cl)cc2)cc(Cl)c1OCC(=O)O |  | 13.1 µM (active)
77 | C=CCn1c(SCc2ccccc2)nc2c1c(=O)[nH]c(=O)n2C | -26.5% (inactive) | 
78 | FC(F)(F)c1nc2ccccc2nc1N/N=C/c1ccc(Cl)cc1 | 37.3% (inactive) | 
79 | CCOC(=O)N1CCC(NC(=O)C(NS(=O)(=O)c2ccc3c(c2)CCN3C(=O)CC)C(C)C)CC1 (stereo unspecified) |  | 16.5 µM (active)
80 | O=C(Nc1ccccc1)/C(=C\c1ccco1)NC(=O)c1ccco1 | 14.6% (inactive) | 
81 | COc1cc(C(=O)OCC(=O)N(CC(C)C)C2CCS(=O)(=O)C2)ccc1OCC(C)C (stereo unspecified) | -6.25% (inactive) | 
82 | CCn1nc(C)cc1C(=O)N1CCCC(C(=O)c2cccc(OC)c2)C1 (stereo unspecified) | 20.3% (inactive) | 
83 | CN(CC(=O)NCC(c1ccccc1)N1CCCC1)S(=O)(=O)c1ccc(Cl)cc1 (stereo unspecified) |  | 8.28 µM (active)
84 | Brc1ccccc1C1N=C(c2ccccc2)NO1 (stereo unspecified) | 189% (inactive) | 
85 | CCc1ccc(OCC(=O)NCC(c2ccc(Cl)cc2)N2CCCCC2)cc1 (stereo unspecified) | 19.3% (inactive) | 
86 | CCc1nc(Nc2ccc(NC(C)=O)cc2)c2oc3ccccc3c2n1 | -16.9% (inactive) | 
87 | CN(C(=O)COC(=O)CNC(=O)C12CC3CC(CC(C3)C1)C2)c1ccccc1 | 9.76% (inactive) | 
88 | O=c1[nH][nH]c(=O)c2cc(N3CCCC3)ccc12 |  | 9.28 µM (active)
89 | COCCN(C(=O)CCC(=O)Nc1nccs1)C(C(=O)NCCC(C)C)c1ccc(F)cc1 (stereo unspecified) | 20% (inactive) | 
90 | O=C(O)c1c(NC(=O)N2CCCC2)sc2c1CCCC2 | 17.1% (inactive) | 
91 | CCC1CCCCN1C(=S)Nc1ccc(SC(F)F)cc1 (stereo unspecified) | -14.4% (inactive) | 
92 | Cc1ccc(S(=O)(=O)N2CCOCC2)cc1C(=O)Nc1ccccc1N1CCCC1 | -12.8% (inactive) | 
93 | O=C(COc1ccc2c(c1)CCC2)N1CCN(c2ccc(F)cc2)CC1 | -14.1% (inactive) | 
94 | Cc1ccc(S(=O)(=O)N2CCN(C(=O)N3CCOCC3)CC2)c(C)c1 | 0% (inactive) | 
95 | Cc1ccc(C)c(NC(=O)C(c2ccccc2)N2CCN(CC(=O)NC3CC3)CC2)c1 (stereo unspecified) |  | 14.7 µM (active)
96 | COc1ccccc1C(=O)NCC(=O)NCCSc1ccc(Br)cc1 | -14.1% (inactive) | 

Source: PubChem BioAssay AID504834 (National Center for Advancing Translational Sciences (NCATS), 2011)
